Assay outcomes (PubChem BioAssay)
Compounds with a hit are over-represented: about 2.5% of the library has one in this group of screens.
D2 ag-1: activates the human D2 dopamine receptor | P14416 | actives 0.084% (n = 360,000) | activation, % (no concentration beside the values) | DiscoveRx PathHunter D2 beta-arrestin, luminescence, 90 min; 100% = 57 uM dopamine signal; in the data active = activation above about 40%; inconclusive = between about 15% and that limit
Target sequence (P14416 whole entry, looked up): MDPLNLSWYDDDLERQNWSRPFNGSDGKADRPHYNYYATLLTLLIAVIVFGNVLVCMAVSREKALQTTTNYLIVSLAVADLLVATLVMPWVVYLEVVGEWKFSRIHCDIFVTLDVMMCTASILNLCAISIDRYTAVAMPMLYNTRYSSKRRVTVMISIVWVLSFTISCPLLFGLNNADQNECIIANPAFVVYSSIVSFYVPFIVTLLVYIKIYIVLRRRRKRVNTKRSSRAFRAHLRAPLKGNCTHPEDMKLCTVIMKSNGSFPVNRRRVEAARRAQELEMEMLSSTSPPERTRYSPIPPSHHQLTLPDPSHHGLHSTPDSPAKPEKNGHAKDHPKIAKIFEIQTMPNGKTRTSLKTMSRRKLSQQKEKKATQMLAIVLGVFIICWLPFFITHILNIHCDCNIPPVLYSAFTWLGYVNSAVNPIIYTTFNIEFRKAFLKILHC
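Agonist mode: compounds alone added to overnight-plated D2 PathHunter cells for 90 min at 37 C, with 57 uM final dopamine (EC100) defining full response. Beta-arrestin recruitment detected by chemiluminescent reagent, read after 1 h at ambient temperature.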
Apoferritin bind: binds horse apoferritin like a general anesthetic; Potency, µM (highest dose often 77.5 µM), most hits filed as inhibitors; actives 0.074% (n = 350,000); P02791; AID 485281; apoferritin/1-aminoanthracene competitive binding, fluorescence; active = well fitted inhibition curve with a large enough effect; inconclusive = small, poorly fitted or top-dose-only effect; inactive = no such curve, though single readings can be large or run the other way; also: nearly all actives have a fitted effect of over 20% in size
Target sequence (P02791 2-175 limits assumed): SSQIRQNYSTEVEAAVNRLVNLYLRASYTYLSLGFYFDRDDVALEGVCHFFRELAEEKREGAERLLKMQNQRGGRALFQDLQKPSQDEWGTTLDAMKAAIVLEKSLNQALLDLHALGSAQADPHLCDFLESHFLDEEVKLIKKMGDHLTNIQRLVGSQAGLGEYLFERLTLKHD
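Concentration-response curves derived by four-parameter Hill fitting of normalized fluorescence, where compounds displaced 1-AMA from 10 uM horse apoferritin following a brief 10 min room-temperature incubation; propofol titration acted as positive control.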
D2 PAM-1: potentiates the human D2 dopamine receptor allosterically | actives 0.23% (n = 360,000) | AID 624464 | potentiation, % (no concentration beside the values) | DiscoveRx D2 beta-arrestin cells, luminescence, 90 min; 100% = 57 uM dopamine signal; in the data active = potentiation above about 50%; inconclusive = mostly about 30% to 49%
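PathHunter beta-arrestin assay in DiscoveRx D2 cells. Compounds were added with an EC20 of dopamine (50 nM final) for 90 min at 37 deg C. Luminescence was read 1 h after detection reagent, with 57 uM dopamine as the EC100 control.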
D2 PAM-2: D2 dopamine receptor (human) potentiation; potentiation, % at 10 µM; HEK293 T-REx D2, calcium flux, EC20 dopamine potentiation; P14416; actives 0.34% (n = 340,000); AID 485347;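 active = potentiation over 3 SD above the plate norm, cut at about 30% in these data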
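Calcium flux readout, no-wash dye, 1 read/s. Inducible HEK293 Trex D2 line, overnight 30 C. Compound alone 180 s (agonist flags), then EC20 dopamine, another 180 s to score potentiation.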
D2 ag-2: D2 dopamine receptor (human) agonism; P14416; HEK293 T-REx D2 cells, calcium flux agonist mode; activation, % at 2 µM; actives 0.53% (n = 340,000); AID 485358;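 active = activation over 3 SD above normal in the single-dose calcium agonist read, cut at about 30% in these data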
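HEK293 Trex D2 cells, tetracycline-induced, o/n 30 C 5% CO2; no-wash Ca dye, RT 30–90 min; 10-cycle baseline, 23 nl cpd added, kinetic Ca read 180 s; agonist hits = positive Ca response.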
D2 antag: antagonizes the human D2 dopamine receptor. AID 485344. P14416. inhibition, % at 10 µM. actives 2% (n = 340,000). HEK293 TREx D2 cells, calcium flux, dopamine EC80; in the data active = inhibition above about 30%; inactive = below that, where a call was filed
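Antagonism is scored as inhibition of an EC80 dopamine-evoked calcium signal in a force-coupled, tetracycline-inducible HEK293 T-REx D2 line, with compound present 180 s before agonist.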
A number is an active result; i = inactive; ? = inconclusive; nt = not tested or not shown.

SMILES | D2 ag-1 | Apoferritin bind | D2 PAM-1 | D2 PAM-2 | D2 ag-2 | D2 antag
O=C(NC1CCCCC1)c1cc(S(=O)(=O)N2CCN(c3ccccc3)CC2)ccc1Cl | i | nt | i | nt | nt | nt
Cc1cccc(Cc2c(C)nc3nc(SCC(=O)NCc4ccccc4)nn3c2C)c1 | nt | ? | nt | i | i | nt
COc1cccc(C(=O)Nc2cccc(OCC(=O)O)c2)c1 | i | i | i | i | i | 34
CCc1ccc2c(c1)-c1ccccc1S(=O)(=O)N2CC(=O)N1CCC(C)CC1 | nt | i | nt | i | i | nt
Clc1nc(NCCN2CCOCC2)nc(NCc2ccccc2)n1 | i | i | i | i | i | i
O=C(CCC(=O)c1ccccc1)Nc1ccc(C(=O)O)cc1 | i | i | i | i | i | i
O=[N+]([O-])c1ccccc1NC1CCN(Cc2ccccc2)CC1 | i | i | i | i | i | 39
c1ccc(-c2noc(CN3CCN(c4ccccc4)CC3)n2)cc1 | i | i | i | nt | nt | nt
Cc1cc(C)c2ccc(C)[n+]([O-])c2c1O | i | i | i | i | i | 37.4
CCOc1cc(/C=N\NC(=O)OC(C)(C)C)ccc1OC(=O)c1ccco1 | i | ? | i | i | i | 31
CCN1CCN(c2nc3c(C)cccn3c(=O)c2/C=C(\C#N)S(=O)(=O)c2ccccc2)CC1 | i | i | i | nt | i | 37.3
O=c1[nH]c2ccccc2nc1/C=C(\O)c1cccs1 | i | i | i | i | 65.0 | i
Cc1cc(C)cc(NC(=S)/N=C(\N)Nc2nc(C)c3ccccc3n2)c1 | i | i | i | i | i | i
CC(C)n1nnnc1SCC(=O)Nc1ccc2c(c1)OCO2 | i | i | i | i | i | i
O=S(=O)(c1ccc(Cl)cc1)N1CCCC1c1nc2ccccc2s1 (configuration not stated) | i | i | i | nt | nt | nt
COc1ccc(-c2nc(CN3CCC(c4ccccc4)CC3)c(C)o2)cc1OC | i | i | i | i | i | 44.3
Oc1sc(C=Nc2ccc(F)cc2)c2ccccc12 | i | i | ? | i | i | i
CCNC(=O)C1(C)CCN(C(=O)c2ccccc2OC(F)(F)F)C1 (configuration not stated) | i | nt | i | nt | nt | nt
COc1ccc(Cl)cc1Nc1nc(C)cc(=O)[nH]1 | i | i | i | i | i | 74
CCOC(=O)[C@@H]1[C@H]2COc3ccccc3[C@H]2N2C(=O)N(c3ccc(C)cc3)C(=O)[C@]12C | i | i | i | i | i | i
O=S(Cc1ccc(Br)cc1)Cc1nnc(SCc2ccc(Br)cc2)n1-c1ccccc1 (configuration not stated) | i | i | i | i | i | i
Cc1cnc(C(=O)Nc2ccccc2-c2nnn(CC(=O)NC3CCCC3)n2)cn1 | i | i | i | i | i | 30
CCOC(=O)c1c(-c2ccc(OC)cc2)cn2ccccc12 | i | i | i | i | i | 62.0
O=c1cc(N2CCN(Cc3ccccc3)CC2)[nH]c(=O)n1-c1ccc(Br)cc1 | i | i | i | i | i | 38.2
O=C1NC(=O)C2(N1)C(=O)c1cccc3cccc2c13 (configuration not stated) | i | nt | i | nt | nt | nt
SMILES | D2 ag-1 | Apoferritin bind | D2 PAM-1 | D2 PAM-2 | D2 ag-2 | D2 antag
CCCCN(C=O)c1c(CC)nc2ccc(C(=O)N3CCN(C(=O)c4ccco4)CC3)cn12 | i | nt | i | nt | nt | nt
CCC(c1nnc(SCC(=O)Nc2ccc(N3CCOCC3)cc2)n1Cc1ccccc1)N(C)C (configuration not stated) | i | nt | i | i | i | i
COc1ccccc1CCNC(=O)C(=O)NCC1OCCN1S(=O)(=O)c1ccc(Cl)cc1 (configuration not stated) | i | i | i | i | i | 36
CCN1CCN(CCC(=O)Nc2cc(C)ccc2C)CC1 | i | i | i | i | i | i
O=C(CCN1CCc2ccccc2C1)Nc1ccc2c(c1)OCO2 | i | i | i | i | i | 59
O=C(CCN1CCc2ccccc2C1)Nc1ccc(F)c(F)c1 | i | i | i | i | nt | nt
CCCCCCCCC(=O)N/N=C(\C)c1ccc(O)cc1O | i | ? | i | i | i | 49
CCOC(=O)CNC(=O)c1cc(OC)cc(OC)c1 | i | i | i | nt | i | 39
COc1ccc(C(=O)CCN2CCN(c3ccccc3OC)CC2)cc1 | i | i | i | i | i | i
CCOC(=O)c1ccc(-c2c(-c3cc(OC)c(OC)c(OC)c3)noc2C)cc1F | i | i | i | i | i | i
CC(OC(=O)c1ccc(NC(=O)CC#N)cc1)C(=O)NCCC1=CCCCC1 (configuration not stated) | i | nt | i | i | i | 38.3
COc1ccc(-n2c(=O)cc(N3CCN(Cc4ccccc4)CC3)[nH]c2=O)cc1 | i | i | i | i | i | i
COc1ccc(CC2C(=O)OC(C)(C)OC2=O)c(Cl)c1OC | i | i | i | i | i | i
N#C/C(=C\c1coc2ccc(O)cc2c1=O)C(=O)Nc1nc2ccccc2s1 | i | i | i | i | 59.1 | i
CCS(=O)(=O)N1Cc2ccccc2CC1C(=O)N(C)CC(=O)Nc1cccc(F)c1 (configuration not stated) | i | nt | i | i | i | 41
CC(C)COc1ccc(S(=O)(=O)NNC(=O)c2cc3ccccc3o2)cc1 | i | i | i | i | i | i
CCN(CC)CCCNC(=O)c1cc2c(=O)n(C)c3ccccc3c2n1C | i | i | i | i | i | i
Cn1c(C(=O)NCCCN2CCCCCC2)cc2c(=O)n(C)c3ccccc3c21 | i | i | i | i | i | i
COc1ccc(/C=C2\CCCc3c2nc2ccccc2c3C(=O)O)cc1OC | nt | i | nt | i | 184 | 31
OC(COc1ccc2cc(Br)ccc2c1)CN1CCN(c2ccccn2)CC1 (configuration not stated) | 40.7 | i | ? | i | i | i
CC(=O)N1CCCc2cc(S(=O)(=O)NC(C(=O)NCc3ccc(C)cc3)C(C)C)ccc21 (configuration not stated) | i | i | i | 46 | i | i
O=[N+]([O-])c1cc(-c2nc(-c3ccncc3)no2)cc([N+](=O)[O-])c1 | ? | i | 95 | i | i | i
COc1ccc(N2CCN(C(=O)CCC(=O)NNc3nc4ccccc4c4nc(C)nn34)CC2)cc1 | i | i | i | i | i | i
O=C(CSc1nc2ccccc2c(=O)n1CCC(=O)N1CCN(c2ccccc2)CC1)NCC1CCCO1 (configuration not stated) | i | i | i | nt | i | i
Cc1cc2ccccc2n1CCNC(=O)COc1ccccc1 | i | i | i | i | i | 39.0
Cc1ccccc1C(=NC(=O)c1ccccc1)c1ccccc1 | i | ? | i | i | i | i
Cc1cc(NC(=O)c2cc(-c3ccc(OC(C)C)cc3)nc3ccccc23)no1 | i | i | i | 30.1 | i | i
COc1ccccc1N1CCN(S(=O)(=O)c2ccc3c(c2)CC(C)N3C(C)=O)CC1 (configuration not stated) | i | i | i | i | i | 33
